Assay results taken from PubChem BioAssay AID1159580 (chemical genetic matrix, 2015).
The campaign covered roughly 5,500 compounds. About 2,000 (36%) were called active. Not shown: some 18% with an inconclusive outcome. Rule as the data show it: active = normalized growth mostly below about 0.91 (no sharp cut-off); inconclusive = no clear call, values can overlap the other calls; inactive = mostly above about 0.92. This is one part of the list.

Assay: chemical genetic growth profiling, strain panel (AID 1159580);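 also: tested at 20 µM; growth read once vehicle control cultures reached saturation at 30 °C; 1 = growth at the plate median or of vehicle wells; lower values mean less growth of the strain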
Details: growth OD

Measured: normalized growth

CC1(C)C(=O)C=C[C@@]2(C)C1C[C@@H](O)[C@]1(C)C2CC[C@@]2(C)[C@H](c3ccoc3)OC(=O)[C@H]3O[C@]321 (stereo partly specified)
inactive: S. cerevisiae deletion strains, locus YJR066W, strain TOR1, hits give low values 0.938 | S. cerevisiae deletion strains, locus YKL009W, strain mrt4, hits give low values 0.95 | S. cerevisiae deletion strains, locus YKL068W, hits give low values 0.973 | S. cerevisiae deletion strains, locus YKL085W, strain MDH1 (second series), hits give low values 0.973 | S. cerevisiae deletion strains, locus YKL085W, strain MDH1, hits give low values 0.973 | S. cerevisiae deletion strains, locus YKL160W, strain elf1, hits give low values 1 | S. cerevisiae deletion strains, locus YKL190W, strain CNB1, hits give low values 0.983 | S. cerevisiae deletion strains, locus YKR001C, strain vps1, hits give low values 0.963 | S. cerevisiae deletion strains, locus YKR026C, strain gcn3, hits give low values 0.995 | S. cerevisiae deletion strains, locus YKR091W, strain srl3, hits give low values 0.989 | S. cerevisiae deletion strains, locus YLL001W, strain dnm1, hits give low values 1.01 | S. cerevisiae deletion strains, locus YLL026W, hits give low values 1 | S. cerevisiae deletion strains, locus YLL041C, strain sdh2, hits give low values 0.992 | S. cerevisiae deletion strains, locus YLR027C, strain aat2, hits give low values 1.02 | S. cerevisiae deletion strains, locus YLR039C, strain RIC1, hits give low values 0.972 | S. cerevisiae deletion strains, locus YLR058C, strain SHM2, hits give low values 0.959 | S. cerevisiae deletion strains, locus YLR102C, strain apc9, hits give low values 0.983 | S. cerevisiae deletion strains, locus YLR113W, strain HOG1, hits give low values 0.991 | S. cerevisiae deletion strains, locus YLR221C, strain rsa3, hits give low values 1 | S. cerevisiae deletion strains, locus YLR258W, strain gsy2, hits give low values 1.03 | S. cerevisiae deletion strains, locus YLR262C, strain YPT6 (second series), hits give low values 0.992 | S. cerevisiae deletion strains, locus YLR262C, strain YPT6, hits give low values 0.962 | S. cerevisiae deletion strains, locus YLR268W, strain sec22, hits give low values 0.952 | S. cerevisiae deletion strains, locus YLR320W, strain mms22, hits give low values 1.01 | S. cerevisiae deletion strains, locus YLR330W, strain CHS5, hits give low values 0.987 | S. cerevisiae deletion strains, locus YLR342W, strain FKS1 (second series), hits give low values 1.02 | S. cerevisiae deletion strains, locus YLR342W, strain FKS1, hits give low values 1.02 | S. cerevisiae deletion strains, locus YLR357W, strain rsc2, hits give low values 0.965 | S. cerevisiae deletion strains, locus YLR370C, strain arc18, hits give low values 0.996 | S. cerevisiae deletion strains, locus YLR371W, strain rom2, hits give low values 0.99 | S. cerevisiae deletion strains, locus YLR384C, strain iki3, hits give low values 1 | S. cerevisiae deletion strains, locus YLR418C, strain cdc73, hits give low values 0.933 | S. cerevisiae deletion strains, locus YML016C, strain PPZ1, hits give low values 0.98 | S. cerevisiae deletion strains, locus YML032C, strain rad52, hits give low values 0.971 | S. cerevisiae deletion strains, locus YML120C, strain ndi1, hits give low values 1 | S. cerevisiae deletion strains, locus YML124C, strain tub3, hits give low values 0.989 | S. cerevisiae deletion strains, locus YMR058W, strain fet3, hits give low values 0.996 | S. cerevisiae deletion strains, locus YMR078C, strain ctf18, hits give low values 0.982 | S. cerevisiae deletion strains, locus YMR125W, strain sto1, hits give low values 0.984 | S. cerevisiae deletion strains, locus YMR129W, hits give low values 1.01 | S. cerevisiae deletion strains, locus YMR205C, strain PFK2, hits give low values 0.999 | S. cerevisiae deletion strains, locus YMR223W, strain ubp8, hits give low values 0.997 | S. cerevisiae deletion strains, locus YMR231W, strain pep5, hits give low values 0.992 | S. cerevisiae deletion strains, locus YMR307W, strain GAS1, hits give low values 0.954 | S. cerevisiae deletion strains, locus YNL067W, strain RPL9B, hits give low values 1.01 | S. cerevisiae deletion strains, locus YNL071W, strain lat1, hits give low values 1 | S. cerevisiae deletion strains, locus YNL183C, strain NPR1, hits give low values 0.963 | S. cerevisiae deletion strains, locus YNL209W, strain ssb2, hits give low values 1 | S. cerevisiae deletion strains, locus YNL233W, strain BNI4, hits give low values 1.01 | S. cerevisiae deletion strains, locus YNL248C, strain rpa49, hits give low values 0.917 | S. cerevisiae deletion strains, locus YNL250W, strain rad50, hits give low values 1 | S. cerevisiae deletion strains, locus YNL271C, strain bni1, hits give low values 0.984 | S. cerevisiae deletion strains, locus YNL298W, strain CLA4, hits give low values 0.995 | S. cerevisiae deletion strains, locus YNL307C, strain MCK1, hits give low values 0.989 | S. cerevisiae deletion strains, locus YNL322C, strain KRE1 (second series), hits give low values 1.01 | S. cerevisiae deletion strains, locus YNR049C, strain mso1, hits give low values 0.993 | S. cerevisiae deletion strains, locus YNR052C, strain pop2, hits give low values 0.992 | S. cerevisiae deletion strains, locus YOL012C, strain htz1 0.797 | S. cerevisiae deletion strains, locus YOL147C, strain pex11, hits give low values 0.997 | S. cerevisiae deletion strains, locus YOR001W, strain rrp6, hits give low values 0.986 | S. cerevisiae deletion strains, locus YOR061W, strain CKA2, hits give low values 0.952 | S. cerevisiae deletion strains, locus YOR069W, strain VPS5, hits give low values 0.992 | S. cerevisiae deletion strains, locus YOR070C, strain gyp1, hits give low values 1.03 | S. cerevisiae deletion strains, locus YOR080W, strain dia2, hits give low values 1.01 | S. cerevisiae deletion strains, locus YOR083W, strain WHI5, hits give low values 1 | S. cerevisiae deletion strains, locus YOR106W, strain vam3, hits give low values 0.996 | S. cerevisiae deletion strains, locus YOR136W, strain idh2, hits give low values 0.975 | S. cerevisiae deletion strains, locus YOR144C, strain elg1, hits give low values 0.986 | S. cerevisiae deletion strains, locus YOR184W, strain ser1, hits give low values 0.896 | S. cerevisiae deletion strains, locus YOR231W, strain MKK1, hits give low values 0.954 | S. cerevisiae deletion strains, locus YOR265W, strain rbl2, hits give low values 1.01 | S. cerevisiae deletion strains, locus YOR270C, strain vph1, hits give low values 0.97 | S. cerevisiae deletion strains, locus YOR290C, strain snf2, hits give low values 1 | S. cerevisiae deletion strains, locus YOR316C, strain cot1, hits give low values 0.985 | S. cerevisiae deletion strains, locus YPL051W, strain arl3, hits give low values 1.02 | S. cerevisiae deletion strains, locus YPL078C, strain atp4, hits give low values 1 | S. cerevisiae deletion strains, locus YPL106C, strain sse1, hits give low values 1.03 | S. cerevisiae deletion strains, locus YPL240C, strain hsp82, hits give low values 1 | S. cerevisiae deletion strains, locus YPL241C, strain CIN2, hits give low values 0.98 | S. cerevisiae deletion strains, locus YPL256C, strain CLN2, hits give low values 0.945 | S. cerevisiae deletion strains, locus YPR119W, strain clb2, hits give low values 0.985 | S. cerevisiae deletion strains, locus YPR141C, strain kar3, hits give low values 0.985 | S. cerevisiae deletion strains, locus YPR163C, strain tif3, hits give low values 0.98 | S. cerevisiae deletion strains, locus YPR167C, strain met16, hits give low values 0.99 | S. cerevisiae deletion strains, strain wtn01, hits give low values 0.96 | S. cerevisiae strains, strain wild type, hits give low values 0.97
